# The supplement of paper PMC8728848
# The sample as a whole holds a higher share of the strongest signals than the screen did.
# B1: AAL (Aleuria aurantia), P18891 (protein)
# chain: PTEFLYTSKIAAISWAATGGRQQRVYFQDLNGKIREAQRGGDNPWTGGSSQNVIGEAKLFSPLAAVTWKSAQGIQIRVYCVNKDNILSEFVYDGSKWITGQLGSVGVKVGSNSKLAALQWGGSESAPPNIRVYYQKSNGSGSSIHEYVWSGKWTAGASFGSTVPGTGIGATAIGPGRLRIYYQATDNKIREHCWDSNSWYVGGFSASASAGVSIAAISWGSTPNIRVYWQKGREELYEAAYGGSWNTPGQIKDASRPTPSLPDTFIAANSSGNIDISVFFQASGVSLQQWQWISGKGWSIGAVVPTGTPAGW
# Assays:
# Test in all cases: glycan array binding signal (z-score within array); higher = stronger binding
# Settings in all cases: glycan notation: IUPAC condensed, linker removed
# [1] = target: Fuc(a1-2)Gal(b1-3)GlcNAc(b1-2)Man(a1-3)[Fuc(a1-2)Gal(b1-3)GlcNAc(b1-2)Man(a1-6)]Man(b1-4)GlcNAc(b1-4)[Fuc(a1-6)]GlcNAc
# Method in brief: (§1)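 Arrays were curated from the Consortium for Functional Glycomics database, 3228 in total, and kept only where the protein sequence was available. Binding is expressed as a within-array Z-score. This score was averaged across arrays of the same protein sequence at different concentrations or buffers and across linkers, and negative values can be read as non-binding.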
# Fuc(a1-2)Gal(b1-4)Glc6S = target: Fuc(a1-2)Gal(b1-4)Glc6S
# Method in brief: as §1
# [2] = target: Fuc(a1-2)Gal(b1-4)GlcNAc(b1-3)Gal(b1-4)GlcNAc(b1-3)Gal(b1-4)GlcNAc
# Method in brief: as §1
# [3] = target: Fuc(a1-2)Gal(b1-4)GlcNAc6S
# Method in brief: as §1
# [4] = target: Fuc(a1-2)Gal(b1-4)[Fuc(a1-3)]GlcNAc
# Method in brief: as §1
# [5] = target: Fuc(a1-2)Gal(b1-4)[Fuc(a1-3)]GlcNAc(b1-3)Gal(b1-4)[Fuc(a1-3)]GlcNAc(b1-3)Gal(b1-4)[Fuc(a1-3)]GlcNAc
# Method in brief: as §1
# [6] = target: Fuc(a1-2)Gal6S(b1-4)GlcNAc
# Method in brief: as §1
# [7] = target: Fuc(a1-2)[Gal(a1-3)]Gal(b1-3)GlcNAc(b1-2)Man(a1-3)[Fuc(a1-2)[Gal(a1-3)]Gal(b1-3)GlcNAc(b1-2)Man(a1-6)]Man(b1-4)GlcNAc(b1-4)GlcNAc
# Method in brief: as §1
# Fuc(a1-3)GlcNAc = target: Fuc(a1-3)GlcNAc
# Method in brief: as §1
# [8] = target: Fuc(a1-3)[Gal3S(b1-4)]GlcNAc
# Method in brief: as §1
# Fuc(a1-4)GlcNAc = target: Fuc(a1-4)GlcNAc
# Method in brief: as §1
# [9] = target: Gal(a1-3)Gal(b1-4)[Fuc(a1-3)]GalNAc
# Method in brief: as §1
# Gal(a1-4)GlcNAc = target: Gal(a1-4)GlcNAc
# Method in brief: as §1
# [10] = target: Gal(b1-3)GlcNAc(b1-3)Gal(b1-4)[Fuc(a1-3)]GlcNAc(b1-6)[Gal(b1-3)GlcNAc(b1-3)]Gal(b1-4)Glc
# Method in brief: as §1
# [11] = target: Gal(b1-3)GlcNAc(b1-3)GalNAc
# Method in brief: as §1
# [12] = target: Gal(b1-3)[GlcNAc(b1-6)]GlcNAc
# Method in brief: as §1
# [13] = target: Gal(b1-4)GlcNAc(b1-2)[Gal(b1-4)GlcNAc(b1-4)]Man(a1-3)[GlcNAc(b1-4)][Gal(b1-4)GlcNAc(b1-2)Man(a1-6)]Man(b1-4)GlcNAc(b1-4)GlcNAc
# Method in brief: as §1
# [14] = target: Gal(b1-4)GlcNAc(b1-3)Gal(b1-4)[Fuc(a1-3)GlcNAc(b1-6)]Gal(b1-4)Glc
# Method in brief: as §1
# Glc(b1-4)Glc = target: Glc(b1-4)Glc
# Method in brief: as §1
# [15] = target: GlcNAc(a1-3)Gal(b1-4)GlcNAc
# Method in brief: as §1
# GlcNAc(b1-3)Gal = target: GlcNAc(b1-3)Gal
# Method in brief: as §1
# [16] = target: GlcNAc(b1-3)Gal(b1-3)GalNAc
# Method in brief: as §1
# [17] = target: GlcNAc(b1-3)[GlcNAc(b1-6)]Gal(b1-4)GlcNAc
# Method in brief: as §1
# [18] = target: GlcNAc(b1-3)[GlcNAc(b1-6)]GlcNAc(b1-4)GlcNAc
# Method in brief: as §1
# [19] = target: GlcNAc(b1-4)Gal(b1-4)GlcNAc
# Method in brief: as §1
# [20] = target: GlcNAc6S(b1-3)Gal(b1-4)GlcNAc
# Method in brief: as §1
# [21] = target: Neu5Ac(a2-3)Gal(b1-3)GlcNAc6S
# Method in brief: as §1
# [22] = target: Neu5Ac(a2-3)Gal(b1-3)[Fuc(a1-4)]GlcNAc
# Method in brief: as §1
# [23] = target: Neu5Ac(a2-3)Gal(b1-4)GlcNAc(b1-6)[Gal(b1-3)]GalNAc
# Method in brief: as §1
# [24] = target: Neu5Ac(a2-3)Gal6S(b1-4)GlcNAc
# Method in brief: as §1
# Neu5Ac(a2-3)GalNAc = target: Neu5Ac(a2-3)GalNAc
# Method in brief: as §1
# [25] = target: Neu5Ac(a2-3)[Neu5Ac(a2-6)]GalNAc
# Method in brief: as §1
# [26] = target: Neu5Ac(a2-6)Gal(b1-4)GlcNAc(b1-2)Man(a1-6)[GlcNAc(b1-2)Man(a1-3)]Man(b1-4)GlcNAc(b1-4)GlcNAc
# Method in brief: as §1
# [27] = target: Neu5Ac(a2-8)Neu5Ac(a2-3)[GalNAc(b1-4)]Gal(b1-4)Glc
# Method in brief: as §1
# [28] = target: Neu5Ac(a2-8)Neu5Ac(a2-8)Neu5Ac
# Method in brief: as §1
binder,measurement,setting,value
B1,glycan array binding signal (z-score),[1],-0.012
same,glycan array binding signal (z-score),Fuc(a1-2)Gal(b1-4)Glc6S,3.52
same,glycan array binding signal (z-score),[2],3.03
same,glycan array binding signal (z-score),[3],2.6
same,glycan array binding signal (z-score),[4],2.51
same,glycan array binding signal (z-score),[5],2.68
same,glycan array binding signal (z-score),[6],2.6
same,glycan array binding signal (z-score),[7],-0.407
same,glycan array binding signal (z-score),Fuc(a1-3)GlcNAc,2.85
same,glycan array binding signal (z-score),[8],1.76
same,glycan array binding signal (z-score),Fuc(a1-4)GlcNAc,1.99
same,glycan array binding signal (z-score),[9],2.52
same,glycan array binding signal (z-score),Gal(a1-4)GlcNAc,-0.498
same,glycan array binding signal (z-score),[10],0.584
same,glycan array binding signal (z-score),[11],-0.414
same,glycan array binding signal (z-score),[12],-0.62
same,glycan array binding signal (z-score),[13],-0.348
same,glycan array binding signal (z-score),[14],0.521
same,glycan array binding signal (z-score),Glc(b1-4)Glc,-0.525
same,glycan array binding signal (z-score),[15],-0.512
same,glycan array binding signal (z-score),GlcNAc(b1-3)Gal,-0.501
same,glycan array binding signal (z-score),[16],-0.515
same,glycan array binding signal (z-score),[17],-0.514
same,glycan array binding signal (z-score),[18],-0.567
same,glycan array binding signal (z-score),[19],-0.525
same,glycan array binding signal (z-score),[20],-0.391
same,glycan array binding signal (z-score),[21],-0.493
same,glycan array binding signal (z-score),[22],1.33
same,glycan array binding signal (z-score),[23],-0.444
same,glycan array binding signal (z-score),[24],1.5
same,glycan array binding signal (z-score),Neu5Ac(a2-3)GalNAc,-0.531
same,glycan array binding signal (z-score),[25],-0.551
same,glycan array binding signal (z-score),[26],-0.423
same,glycan array binding signal (z-score),[27],-0.499
same,glycan array binding signal (z-score),[28],-0.526
